This note sets out measurements from PubChem BioAssay (Tox21).

Unmarked numbers belong to inactive results. Results filed as inconclusive are left out. Activity calls are given as the source filed them. Calls come from the whole dose curve; as a rule, active = well fitted curve in the direction sought with a large enough effect in the repeat runs; inconclusive = weak or mixed curves; inactive = no such curve, though single readings can be large; an effect the other way counts as inactive or inconclusive.

The nature of experiment [1]: A CellTox Green Cytotoxicity Assay to monitor cytotoxicity in HepG2 cells - 0 hour (AID 1224882). Note: nearly all actives have a fitted effect of over 35% in size. The gist of the method:
(§1)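 Fluorescent DNA-binding dye, 600 HepG2 cells/well, 5 h preincubation then compound in DMSO; same plates read at 0–40 h, 37 C.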

Experiment [2] in a line: A CellTox Green Cytotoxicity Assay to monitor cytotoxicity in HepG2 cells - 32 hour (AID 1224883). Note: nearly all actives have a fitted effect of over 50% in size. The gist of the method:
as §1

The nature of experiment [3]: A CellTox Green Cytotoxicity Assay to monitor cytotoxicity in HEK293 cells - 8 hour (AID 1224884). Note: nearly all actives have a fitted effect of over 35% in size. The gist of the method: (§2)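 Homogeneous no-lysis format: HEK293 cell suspension mixed with CellTox Green reagent, seeded, incubated 5 h at 37 C/5% CO2, then dosed by pintool with compound in DMSO.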
Experiment [4] is described as follows: qHTS RealTime-Glo MT Cell Viability Assay in HepG2 cells - 16 hour (AID 1224885). Note: nearly all actives have a fitted effect of over 50% in size. Put shortly: (§3)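 Real-time, nonlytic viability: 600 HepG2 cells/well mixed with NanoLuc enzyme plus prosubstrate; 5 h settle, compound (DMSO) added by pintool; luminescence monitored over 40 h at 37 C.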
A general note: Quantitative high-throughput screening tests each substance at several concentrations.

The nature of experiment [5]: qHTS RealTime-Glo MT Cell Viability Assay in HEK293 cells - 8 hour (AID 1224887). Note: top concentration of the series differs between compounds; nearly all actives have a fitted effect of over 50% in size. Put shortly:
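Measured as luminescence from the same continuously cultured HEK293 wells at successive time points (0, 8, 16, 24, 32, 40 h) after compound addition. Reagent present from seeding; dosing at 5 h; incubation 37 C.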

Experiment [6] is described as follows: A CellTox Green Cytotoxicity Assay to monitor cytotoxicity in HEK293 cells - 16 hour (AID 1224888). Note: nearly all actives have a fitted effect of over 35% in size. Put shortly: as §2
A short description of experiment [7]: qHTS RealTime-Glo MT Cell Viability Assay in HepG2 cells - 0 hour (AID 1224889). Note: nearly all actives have a fitted effect of over 50% in size. Note: potency is the fitted concentration of half-maximal effect. Put shortly:
as §3

Experiment [8] in a line: A CellTox Green Cytotoxicity Assay to monitor cytotoxicity in HepG2 cells - 8 hour (AID 1224890). Note: nearly all actives have a fitted effect of over 45% in size. Put shortly: as §1
Experiment [9] is described as follows: qHTS assay to identify small molecule antagonists of the estrogen receptor alpha (ER-alpha) signaling pathway using the BG1 cell line in the presence of 0.1 nM 17-beta-estradiol - cell viability counter screen (AID 1259241). Note: nearly all actives have a fitted effect of over 40% in size. The gist of the method: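 Following 5 days in phenol red-free medium with charcoal-stripped serum, VM7Luc4E2 cells received test compounds alongside 0.1 nM 17beta-estradiol (final) at 37C for 22 hr. Live cells were then quantified via protease-substrate fluorescence.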

The nature of experiment [10]: qHTS RealTime-Glo MT Cell Viability Assay in HEK293 cells - 24 hour (AID 1224886). Put shortly: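 Cells + reagent dispensed (600 cells/well, HEK293) → 5 h at 37 C/5% CO2 → 23 nL compound in DMSO pinned → 40 h at 37 C → luminescence read at 0, 8, 16, 24, 32, 40 h.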
% is set by controls: 0 for no effect and ±100 for the full control effect.

Regarding `N#CCNCC#N`, the result in experiment [1] and in [9] was inactive. The Potency entry in experiment [2], in experiment [3], in experiment [4], in experiment [5], in experiment [6] and in experiment [7] was “inactive” each time. In addition, the Potency result in experiment [8] is “inactive”.
As for `CC(C)(C)C(=O)C(Oc1ccc(Cl)cc1)n1cncn1` (configuration not stated), the outcome in experiment [1] and in experiment [9] was inactive. Further, the Potency entry in experiment [2], in [3], in experiment [4], in experiment [5], in experiment [6] and in [7] was “inactive” each time. The Potency result in [8] is “inactive”.
Take `C1CCC(C2CCCCC2)CC1`: the outcome in [1] and in [9] was inactive. Also, the Potency result in [2], in experiment [3], in [4], in [5], in [6] and in experiment [7] was “inactive” each time. Also, the Potency result in experiment [8] was “inactive”.
As to `CCOC(=O)/C=C(C)/C=C/C[C@@H](C)CCCC(C)C`, the call in experiment [1] and in experiment [9] was inactive. Also, the Potency result in experiment [2], in experiment [3], in experiment [4], in experiment [5], in [6] and in [7] was “inactive” throughout.
As to `Cc1cc(C)c(C(=O)P(=O)(C(=O)c2c(C)cc(C)cc2C)c2ccccc2)c(C)c1`, the molecule was classed as inactive in experiment [1] and in experiment [9]. In addition, the Potency entry in experiment [2], in [3], in experiment [4], in experiment [5], in experiment [6] and in experiment [7] was “inactive” each time. The Potency result in experiment [8] is “inactive”.
For `Cc1nc(N)nc(N)n1`, the molecule was called inactive in experiment [1] and in [9]. For the same molecule, the Potency entry in experiment [2], in experiment [3], in experiment [4], in experiment [5], in experiment [6] and in [7] was “inactive” in each case. Also, in experiment [8], the Potency result is “inactive”.
`Cc1cc(C)nc(Nc2ccccc2)n1`: the call in [1] and in [9] was inactive. In addition, the Potency entry in [2], in [3], in experiment [4], in experiment [5], in experiment [6] and in experiment [7] was “inactive” in each case. The Potency entry in experiment [8] is “inactive”.
Turning to `Cc1coc2c1CCC(C)C2` (configuration not stated), the call in experiment [1] and in experiment [9] was inactive. Also, the Potency result in [2], in experiment [3], in experiment [4], in [5], in experiment [6] and in experiment [7] was “inactive” throughout. Also, the Potency entry in [8] is “inactive”.
On to `CCCCP(CCCC)CCCC`, for which the outcome in [1] and in experiment [9] was inactive. Also, the Potency result in [2], in experiment [3], in experiment [4], in experiment [5], in experiment [6] and in [7] was “inactive” each time. Also, the Potency result in [8] is “inactive”.
As to `COc1cc(OC)nc(NC(=O)NS(=O)(=O)c2ncccc2C(=O)N(C)C)n1`, the call in [1] and in experiment [9] was inactive. For the same molecule, the Potency entry in experiment [2], in experiment [3], in experiment [4], in [5], in experiment [6] and in [7] was “inactive” in each case. Also, in experiment [8], the Potency entry was “inactive”.
For the molecule `O=C(CCN1CC1)OCC(CO)(COC(=O)CCN1CC1)COC(=O)CCN1CC1`, the call in [1] and in experiment [9] was inactive. The Potency entry in [2], in experiment [3], in experiment [4], in experiment [5], in experiment [6] and in experiment [7] was “inactive” throughout. For the same molecule, the Potency entry in experiment [8] is “inactive”.
With `N#Cc1c(Cl)cccc1Cl`, the outcome in [1] and in experiment [9] was inactive. Moreover, the Potency result in experiment [2], in experiment [3], in experiment [4], in [5], in experiment [6] and in experiment [7] was “inactive” in each case. Moreover, the Potency result in experiment [8] is “inactive”.
As to `COC(=O)C(C)Oc1ccc(Oc2ccc(Cl)cc2Cl)cc1` (configuration not stated), the molecule was classed as inactive in experiment [1] and in experiment [9]. The Potency result in [2], in experiment [3], in experiment [4], in [5], in experiment [6] and in [7] was “inactive” each time. The Potency result in [8] is “inactive”.
Take `CC(N)=S`: the result in [1] and in experiment [9] was inactive. The Potency entry in [2], in [3], in [4], in [5], in experiment [6] and in experiment [7] was “inactive” in each case. Besides, the Potency result in [8] was “inactive”.
For `CCC(C)n1c(=O)[nH]c(C)c(Br)c1=O` (configuration not stated), the call in experiment [1] and in experiment [9] was inactive. The Potency result in [2], in [3], in experiment [4], in [5], in experiment [6] and in experiment [7] was “inactive” in each case. In addition, the Potency result in experiment [8] was “inactive”.
`CC1=NNC(=O)N(/N=C/c2cccnc2)C1`: the molecule was called inactive in experiment [1] and in [9]. The Potency entry in [2], in [3], in experiment [4], in [5], in [6] and in experiment [7] was “inactive” each time. In addition, in [8], the Potency entry was “inactive”.
Turning to `CCOC(=O)NC(=S)Nc1ccccc1NC(=S)NC(=O)OCC`, the molecule was classed as inactive in experiment [1] and in experiment [9]. In addition, the Potency result in experiment [2], in experiment [3], in [4], in experiment [5], in experiment [6] and in [7] was “inactive” each time.
As to `CCOC(=O)C(c1c(O)c2ccccc2oc1=O)c1c(O)c2ccccc2oc1=O`, the result in [1] and in experiment [9] was inactive. The Potency entry in experiment [2], in experiment [3], in experiment [4], in [5], in experiment [6] and in experiment [8] was “inactive” in each case.
With `Nc1n[nH]c(N)n1`, the call in [1] and in experiment [9] was inactive. The Potency result in [2], in [3], in experiment [4], in [5], in experiment [6] and in [7] was “inactive” in each case. The Potency entry in experiment [8] was “inactive”.
As to `CC(C1CC1)C(O)(Cn1cncn1)c1ccc(Cl)cc1` (configuration not stated), the outcome in experiment [1] and in experiment [9] was inactive. Also, the Potency result in [2], in experiment [3], in [4], in experiment [5], in [7] and in [8] was “inactive” each time.
For `CC(Cl)(Cl)[N+](=O)[O-]`, the call in experiment [1] and in [9] was inactive. The Potency entry in [2], in [3], in experiment [4], in [5], in experiment [6] and in [7] was “inactive” in each case. For the same molecule, the Potency entry in experiment [8] was “inactive”.
Turning to `CCOP(=O)(OCC)OP(=O)(OCC)OCC`, the call in experiment [1] and in [9] was inactive. Also, the Potency entry in [2], in [3], in experiment [4], in experiment [5], in [6] and in [7] was “inactive” in each case. Further, the Potency entry in experiment [8] is “inactive”.
For `CC1=C(C(=O)O)N2C(=O)[C@@H](N)[C@H]2SC1`, the cytotoxicity in [1] was -6.07% [at 15.8 µM]. The cytotoxicity increase is -8.31% [at 15.8 µM] in experiment [2], -10.6% [at 15.8 µM] in experiment [3] and -7.33% [at 15.8 µM] in experiment [8]. In addition, the activity change, negative = cytotoxic in experiment [4] is 0.0678% [at 15.8 µM]. The values for the activity change, negative = cytotoxicity in experiment [5], in experiment [7] and in experiment [9] were -0.746% [at 15.8 µM], -0.386% [at 15.8 µM] and 0.956% [at 19 µM], respectively. For the same molecule, the activity change in [6] is -1.57% [at 15.8 µM, hits give high values].
In the case of `O=P(O)(Oc1ccccc1)Oc1ccccc1`, the outcome in [1] and in experiment [9] was inactive. Also, the Potency result in [2], in experiment [3], in experiment [4], in experiment [5], in experiment [6] and in experiment [7] was “inactive” in each case. Moreover, the Potency entry in [8] was “inactive”.
For `CCC/C(=N\OCC)C1=C(O)CC(CC(C)SCC)CC1=O` (configuration not stated), the result in experiment [1] and in experiment [9] was inactive. Further, the Potency entry in experiment [2], in experiment [3], in experiment [4], in [5], in experiment [7] and in experiment [8] was “inactive” in each case.
Consider `C[C@]1(O)CC[C@H]2[C@@H]3CCC4=CC(=O)CC[C@]4(C)[C@@]3(F)[C@@H](O)C[C@@]21C`, for which the molecule was called inactive in [1] and in [9]. In addition, the Potency result in experiment [2], in experiment [3], in experiment [4], in experiment [5], in experiment [6] and in [8] was “inactive” each time. Also, the Potency in experiment [7] is 12.4 µM (active).
Take `O=C(NCO)NCO`: the outcome in [1] and in experiment [9] was inactive. For the same molecule, the Potency result in [2], in experiment [3], in [4], in experiment [5], in experiment [6] and in [7] was “inactive” each time.
Take `CCSC(=O)N(CC)C1CCCCC1`: the molecule was classed as inactive in experiment [1] and in experiment [9]. The Potency entry in experiment [2], in experiment [3], in experiment [4], in experiment [5], in experiment [6] and in experiment [7] was “inactive” throughout. Further, in experiment [8], the Potency entry was “inactive”.
With `COc1ccc2c(c1OC)CN1CCc3cc4c(cc3C1C2)OCO4` (configuration not stated), the molecule was called inactive in experiment [1] and in experiment [9]. The Potency entry in experiment [2], in [3], in experiment [4], in experiment [5], in experiment [6] and in experiment [7] was “inactive” in each case. Also, the Potency entry in [8] was “inactive”.
`CC(COc1ccc(Oc2ccccc2)cc1)Oc1ccccn1` (configuration not stated): the call in experiment [1] and in [9] was inactive. The Potency entry in experiment [2], in [3], in experiment [4], in experiment [6], in [7] and in [8] was “inactive” in each case.
In the case of `CN1CCC(O)(c2ccc(F)cc2)C(C(=O)c2ccc(F)cc2)C1` (configuration not stated), the Potency entry in experiment [3], in [4], in [10], in experiment [5], in experiment [6] and in experiment [7] was “inactive” each time. The result in experiment [9] was inactive.
On to `CN1C(=S)CN=C(c2ccccc2)c2cc(Cl)ccc21`, for which the molecule was called inactive in experiment [1] and in experiment [9]. In addition, the Potency result in experiment [2], in experiment [4], in experiment [10], in [5] and in experiment [7] was “inactive” throughout.
